# Screening results from PubChem.
# Cruzain inh noDet: blocks cruzain activity in detergent-free assay | P25779 | Potency, µM, for inactives: max response, negative = inhibition, most hits filed as inhibitors | purified cruzain, Z-FR-AMC fluorescence, no detergent | hit rate 2.3% among 200,000;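 further: plate controls were enzyme without inhibitor for no effect and buffer without enzyme for full effect; nearly all actives have a fitted effect of over 40% in size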
# Target sequence (P25779 123-467 limits assumed): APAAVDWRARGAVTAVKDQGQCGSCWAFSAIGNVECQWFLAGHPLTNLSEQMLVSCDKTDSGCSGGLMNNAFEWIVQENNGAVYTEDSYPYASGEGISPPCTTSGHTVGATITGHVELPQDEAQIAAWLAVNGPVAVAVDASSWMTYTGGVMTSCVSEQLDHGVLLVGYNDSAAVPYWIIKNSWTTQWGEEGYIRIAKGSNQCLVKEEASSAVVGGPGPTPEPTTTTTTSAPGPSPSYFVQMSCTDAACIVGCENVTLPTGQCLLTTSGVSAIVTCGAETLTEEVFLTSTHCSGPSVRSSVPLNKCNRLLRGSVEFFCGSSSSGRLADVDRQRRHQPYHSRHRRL
#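 Purified cruzain at 1.5 nM, pre-incubated 15 min with compound at room temperature in 100 mM sodium acetate pH 5.5, 5 mM DTT, 0.00005% Triton X-100. Reaction started with 2 uM Z-FR-AMC; AMC fluorescence increase over 60 s gives rate.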
# Cruzain Triton: inhibitors of Trypanosoma cruzi cruzain with detergent | P25779 | purified cruzain, Z-FR-AMC fluorescence, 0.01% Triton | Potency, µM, for the others: max response, negative = inhibition, usual class: inhibitors | hit rate 0.43% among 200,000 | AID 1478;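 further: plate controls were neutral wells for no effect and buffer without enzyme for full effect; nearly all actives have a fitted effect of over 40% in size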
#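 In this qHTS format, compounds are incubated with 1.5 nM cruzain for 15 min at room temperature before 2 uM Z-FR-AMC is added. Release of AMC is followed at 360/450 nm, and progress is taken as the 60 s fluorescence difference.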
# * hit, by the source's call; u = inconclusive. This is a sample that favours compounds with a hit; in the whole collection about 2.6% have one here. The call rests on the fitted dose curve; in most records, active means well fitted curve in the direction sought with a large enough effect; inconclusive means small, poorly fitted or top-dose-only effect, or another doubt; inactive means no such curve, though single readings can be large; an effect the other way counts as inactive or inconclusive. Potency means the concentration at half of the fitted maximal effect.
SMILES,Cruzain inh noDet,Cruzain Triton
CCCC[C@@H]1C[C@H]1C(NC(=O)c1ccccc1)c1ccc(C(=O)OC)cc1 (stereo partly drawn),1.4%,-1.2%
O=C(Cc1ccccc1)c1nc2ccccc2s1,-12.9%,-14.9%
COc1ccc(C(=O)Nc2ccc(N3CCCC3)cc2)cc1,10µM*,u
c1ccc(-c2ccc(C3=Nn4c(nnc4-c4cc(-c5ccccc5)n[nH]4)SC3)cc2)cc1,3.16µM*,1.1%
COc1ccc(N2CCC(CNC(=S)Nc3cccc(OC)c3)C2)cc1 (stereo not drawn),31.6µM*,-7.6%
COc1ccc(/C=C/C(=O)NC(=S)Nc2cc3oc4ccccc4c3cc2OC)cc1,2.51µM*,0.9%
O=C1C2C3C=CC(C3=C(c3ccccc3)c3ccccc3)C2C(=O)N1Cc1ccccc1 (stereo not drawn),20µM*,2.6%
Cc1cc(Oc2ccc(-c3nnc(-c4ccccc4)o3)cc2[N+](=O)[O-])ccc1Cl,12.6µM*,0.1%
CNC(=S)N/N=C/c1cn(Cc2c(F)cccc2Cl)c2ccccc12,31.6µM*,-6.4%
C=CCOc1c(Br)cc(/C=N/NC(N)=O)cc1OC,7.2%,-3.5%
O=C(NCc1ccco1)c1sc2cc(Cl)ccc2c1Cl,25.1µM*,u
COc1cccc(Cn2c(CNS(=O)(=O)c3ccc(F)c(Cl)c3)nc3cccnc32)c1,-9.5%,-8.9%
O=C1S/C(=C/c2ccccc2)C(=O)N1CC(O)Cn1c2ccccc2c2ccccc21 (stereo not drawn),-81.4%,-0.2%
COC(=O)c1c(NC(=O)/C=C/C(=O)O)sc(Cc2ccccc2)c1C,13.1%,-9.6%
O=C(NCc1ccccc1)C12CN(Cc3ccccc3)CC1C(c1cccc([N+](=O)[O-])c1)=NO2 (stereo not drawn),-26.3%,3.5%
O=C(CSc1nc2c([nH]c3ccccc32)c(=O)n1-c1ccccc1F)Nc1cccc(Cl)c1,12.6µM*,-0.2%
COc1ccc(Nc2cc(C(=O)NCc3cccs3)c3ccccc3n2)cc1,u,0.9%
Cc1ccc(Cl)cc1Nc1sc(C(=O)c2ccc(F)cc2)c(N)c1S(C)(=O)=O,-26.6%,-12.5%
CCc1ccc(CNC(=O)c2cc3n(n2)CCCN(Cc2ccccc2)C3=O)cc1,25.4%,-5.0%
O=C(c1ccccc1)N1CCn2c(nc3ccccc32)C1,-8.1%,0.1%
O=C(CSc1nnc(-c2c[nH]c3ccccc23)o1)c1ccc(-c2ccccc2)cc1,5.01µM*,-0.7%
CCOC(=O)CSc1nc(N)c(C#N)c(-c2ccc(OCC)cc2)c1C#N,0.2%,-2.5%
CCOC(=O)CSc1nc2ccccc2c(=O)n1Cc1ccco1,1.3%,-4.7%
COc1ccc(NC(=O)Cn2c(=O)c3cc(Cl)ccc3n3nncc23)cc1,-15.3%,1.6%
Cc1ccc(Cn2c(CO)cnc2SCC(=O)NCc2ccccc2Cl)cc1,-5.0%,-1.4%
SMILES,Cruzain inh noDet,Cruzain Triton
CCc1ccc(-c2nn[nH]n2)cc1,-8.9%,2.8%
CCC(C)C(=O)Nc1nc(C)c(-c2csc(Nc3ccccc3OC)n2)s1 (stereo not drawn),u,-2.3%
CSc1nncc(/C(C)=N\Nc2cccc(C)c2)n1,12.6µM*,2.3%
CCOC(=O)c1cc(C)n(CC2CCC(C(=O)Nc3ccc(C(=O)OC)cc3)CC2)c1C (stereo not drawn),6.8%,-6.0%
COC(=O)[C@@H](NC(=O)NC(C)CCc1ccccc1)C(C)C (stereo partly drawn),12.1%,4.7%
N#Cc1ccsc1NC(=O)CSc1ncn[nH]1,-4.9%,5.1%
CCOc1ccc(CCNC(=O)c2ccc(C)c(-n3cnc4cccnc43)c2)cc1,13.5%,-6.0%
Cc1csc2nc(-c3cccc(NS(C)(=O)=O)c3)cn12,-6.0%,-0.6%
COC(=O)c1c(C)oc2ccc(N(C(=O)c3ccncc3)S(=O)(=O)c3cc(C)c(C)cc3C)cc12,2.0%,-5.6%
O=C(COC(=O)c1ccc(Sc2ccccc2)c([N+](=O)[O-])c1)NC1CCCc2ccccc21 (stereo not drawn),12.6µM*,1.7%
COc1ccc2nc3sc(C(=O)N4CCN(c5ccccc5)CC4)cc3cc2c1,-3.8%,-2.3%
COc1ccc(S(=O)(=O)n2nc(OC(=O)c3cccs3)cc2N)cc1,12.6µM*,u
Cc1cc(C(=O)N/N=C/c2ccc(Cl)c([N+](=O)[O-])c2)c(C)n1-c1ccc(F)cc1,7.94µM*,0.5%
COc1ccc(NS(=O)(=O)c2ccc(NS(=O)(=O)c3ccc4c(c3)OCCO4)cc2)cc1,1.7%,-9.9%
CCOC(=O)c1c(-c2ccc(Br)cc2)csc1NC(=O)c1ccc(F)cc1,-12.2%,-2.4%
Cc1nn(-c2ccccc2)c(N2CCCC2)c1/C=N/NC(=O)c1cc(-c2ccccc2)nc2ccccc12,3.98µM*,-5.3%
O=c1c2ccccc2nc(SCc2ccccc2)n1Cc1ccco1,-26.6%,-9.4%
CCOC(=O)c1cc(-c2ccccc2)n(CCC(=O)NCc2ccccc2Cl)c1C,-10.0%,-5.8%
COCCNC(=O)c1cnc2sc(N3CCC(C)CC3)nn2c1=O,-6.6%,-9.3%
Cc1ccc2nc3nc(NCC4CCCO4)c(C(=O)NC4CCCC4)cc3c(=O)n2c1 (stereo not drawn),11.5%,-16.6%
COc1ccccc1NS(=O)(=O)c1cc(NC(=O)/C=C/c2cccs2)ccc1N1CCOCC1,25.1µM*,-8.0%
CCOC(=O)C1=C(C)N=C2c3ccccc3C(=O)C2C1c1ccc(Cl)cc1 (stereo not drawn),-6.8%,-5.4%
CC(=O)c1cccc(NC(=O)Cn2c(C)c3cnn(-c4ccccc4)c(=O)c3c2C)c1,-3.4%,-9.0%
C[C@@]1(C(NC(=O)c2ccc(-c3ccccc3)cc2)c2ccc(Cl)cc2)C[C@H]1C1CCCCC1 (stereo partly drawn),u,2.2%
COc1ccc(S(=O)(=O)c2c(Nc3ccc(F)cc3)sc(C(=O)c3ccc(C)cc3C)c2N)cc1,5.01µM*,-1.4%
SMILES,Cruzain inh noDet,Cruzain Triton
Cc1ccccc1C,-5.8%,4.6%
CC(=O)c1cccc(S(=O)(=O)N2CCN(c3ccccc3F)CC2)c1,-5.9%,-5.5%
CCOc1ccc(C(=O)N2CC(=O)Nc3ccc(C)cc3C2c2ccc(F)cc2)cc1OCC (stereo not drawn),-2.1%,-6.9%
CCCCSc1nnc2c(n1)OC(c1ccc(C)s1)Nc1ccccc1-2 (stereo not drawn),-3.5%,-7.0%
Cn1c2ccc(F)cc2c2nnc(SCCN3CCCCC3)nc21,12.6µM*,14.1µM*
Cc1ccc(-c2csc(NC(=O)CCNC(=O)c3ccccc3Cl)n2)cc1,-8.7%,-7.2%
COc1ccc(OCC(=O)N(Cc2cccc(OC)c2)C2CCS(=O)(=O)C2)cc1 (stereo not drawn),0.4%,-2.8%
Cc1cc(NC(=O)c2cc(-c3cccc(Cl)c3)on2)no1,20µM*,4.7%
Cc1ccc(NC(=O)c2ccc(OC(=O)c3cc4ccccc4o3)cc2)cc1,7.94µM*,-2.2%
COc1ccc(OCC(=O)Nc2ccc(-c3nc4cc(C)c(C)cc4o3)cc2)cc1,1.4%,0.7%
COc1ccc(C(=O)Nc2ccc(C(=O)OCC(=O)c3ccccc3)cc2)cc1,6.31µM*,2.1%
Cc1ccc(Cn2c(CO)cnc2SCC(=O)Nc2ccc(C)c(Cl)c2)cc1,28.5%,-7.5%
CC(C)(C)NC(=O)c1cnn(-c2ccccc2)c1C1CCN(C(=O)OC(C)(C)C)CC1,-1.5%,-0.1%
Cc1ccc(C)c(S(=O)(=O)c2cn(Cc3ccccc3)c3cc(F)c(F)cc3c2=O)c1,25.1µM*,-4.8%
CCOC(=O)C1CCN(S(=O)(=O)c2ccc3c(c2)NC(=O)C(C)C(=O)N3)CC1 (stereo not drawn),19.4%,-2.8%
Cc1ccc(S(=O)(=O)N/N=c2\oc3ccccc3cc2C(=O)Nc2cccc(C)c2)cc1,7.94µM*,-1.9%
Cc1cc(C)cc(Nc2nc(-c3ccc(S(=O)(=O)N4CCCC4)cc3)cs2)c1,15.8µM*,-1.7%
